In PubChem BioAssay (NCATS) one finds Potency data, which are given here for 36 molecules.

Active and inactive are the calls of the source. Where a call stands in place of a potency, no number is given. The call rests on the fitted dose curve; in most records, active means well fitted curve in the direction sought with a large enough effect; inconclusive means small, poorly fitted or top-dose-only effect, or another doubt; inactive means no such curve, though single readings can be large or run the other way.

The assay in a line: qHTS for compounds that reverse cellular toxicity of Amyloid beta (A-beta) peptide in yeast: LOPAC Validation Assay (AID 720559). The note with it: yeast expressing A-beta; Potency: rescue of growth toxicity; series mostly up to 46.1 µM. In outline: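 OD600 growth readout after 48 hr at 30 C; A-beta-toxic yeast plus pinned compounds in medium. Normalization: DMSO = negative, equimolar FeCl3 + clioquinol = positive.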
`C[C@@H](CN1CCC(Cc2ccccc2)CC1)[C@@H](O)c1ccc(O)cc1`: the Potency entry was “inactive”. To `CCCN(CC1CC1)c1nc(C)nc(Nc2c(Cl)cc(Cl)cc2Cl)c1Cl` belongs “inactive”; to `CCCCN1CCC(n2c(=O)[nH]c3ccccc32)CC1`, “inactive”; to `NCCCCCCCCCCN`, “inactive”.

As to `CCNC(=O)[C@H]1O[C@@H](n2cnc3c(N)nc(NCCc4ccc(CCC(=O)O)cc4)nc32)[C@H](O)[C@@H]1O`, the Potency entry was “inactive”. Under `O=[N+]([O-])c1ccc(CSc2ncnc3c2ncn3[C@@H]2O[C@H](CO)[C@@H](O)[C@H]2O)cc1` stands “inactive”; under `NCC1OC(O[C@H]2[C@H](O)[C@@H](OC3C(O)C(N)CC(N)C3OC3OC(CO)C(O)C(O)C3N)O[C@@H]2CO)C(N)C(O)C1O` (stereo partly specified), “inactive”; under `O=C(/C=C/c1ccc(O)cc1)c1ccc(O)cc1O`, “inactive”. Under `CC1(C)CCC=[N+]1[O-]` stands “inactive”; under `OCC1O[C@H]([S-])[C@H](O)[C@@H](O)[C@@H]1O.[Au+]` (stereo partly specified), “inactive”. For `CC(C)NC[C@H](O)COc1cccc2[nH]ccc12`, the Potency entry is “inactive”. Under `N=c1ccn2c(n1)O[C@H]1[C@H](O)[C@@H](CO)O[C@H]12` stands “inactive”; under `C=CC(C)=C[C@@]1(C)SC(=O)C(C)=C1O`, “inactive”. Consider `NC[C@H]1O[C@@H](n2cnc3c(N)ncnc32)[C@H](O)[C@@H]1O`, for which the Potency result is “inactive”. Under `CCCCCCCCc1ccc(-c2ccc(C(=O)O)cc2)cc1` stands “inactive”. `N#C/C(=C\c1ccc(O)c(O)c1)C(=O)NCc1ccccc1`: the Potency result is “inactive”. In the case of `C=C[C@@H]1CN2CC[C@@H]1C[C@H]2[C@H](O)c1ccnc2ccc(OC)cc12`, the Potency result is “inactive”. Under `CN(C)c1nc2c(Br)c(Br)c(Br)c(Br)c2[nH]1` stands “inactive”. To `N#C/C(=C\c1ccc(O)c(O)c1)C(=O)c1ccc(O)c(O)c1` belongs “inactive”; to `O=C(O)c1cc([N+](=O)[O-])ccc1NCCCc1ccccc1`, “inactive”. As to `C[N+]1(C)C2CC(OC(=O)[C@H](CO)c3ccccc3)CC1C1OC12` (stereo partly specified), the Potency result was “inactive”. Under `N.N.N.N.N.N.N.N.N.N.N.N.N.N.O.O.[Ru+4].[Ru+5].[Ru+5]` stands “inactive”. Under `CN1C2CC(OC(=O)[C@H](CO)c3ccccc3)CC1C1OC12` (stereo partly specified) stands “inactive”; under `CC1CN(S(=O)(=O)c2cccc3cnccc23)CCN1` (stereo unspecified), “inactive”; under `NO`, “inactive”. Under `CNC(=O)[C@H]1O[C@@H](n2cnc3c(NCc4cccc(I)c4)ncnc32)[C@H](O)[C@@H]1O` stands “inactive”; under `COc1ccccc1CNCCCCCCNCCCCCCCCNCCCCCCNCc1ccccc1OC`, “inactive”. Consider `O=C(O)CCCC[C@@H]1CCSS1`, for which the Potency result was “inactive”. To `Fc1cccc(/C=N/N=C/c2cccc(F)c2)c1` belongs “inactive”; to `O=C(CCCCCN1CCN(c2ccccc2-c2ccccc2)CC1)NC1CCCc2ccccc21` (stereo unspecified), “inactive”. `CC(C)NC[C@@H](O)c1ccc(O)c(O)c1`: the Potency result is “inactive”. To `Oc1cc2c(cc1O)CN(C(=S)NCCc1ccc(Cl)cc1)CCC2` belongs “inactive”; to `S=C(S)OC1CC2CC1C1CCCC21` (stereo unspecified), “inactive”. To `CC(C)(C=O)Cc1cc(C(C)(C)C)c(O)c(C(C)(C)C)c1` belongs “inactive”. Under `CCCCC/C=C\CC(O)/C=C/c1cccc(CC(O)CCCCO)n1` (stereo unspecified) stands “inactive”. For the molecule `O=C(O)CNC(=O)C(CS)Cc1ccccc1` (stereo unspecified), the Potency result was “inactive”.
